Assay results: the supplement of paper PMC6555819

Columns and labels:
Assay in all cases: PBM binding z-score (relative to random genomic background probes); higher = stronger binding; sequences stand for … in GC…GCGATTGACAGCGTAGAATGAAGG
[1] = system: PPARg:RXRa DBDmut IVT, anti-RXR (DBD mutation: RXRa K156A/R161A, NR concentration 270 nM, RXRa partner concentration 90 nM)
Method in brief: (§1)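 Binding z-scores were set against random background probes. The data came from custom Agilent 4×180K protein-binding microarrays carrying double-stranded probes with 34-nt variable regions, incubated 1 h with ligand-free nuclear receptor dimers. Partner-specific antibodies detected binding, and scanned fluorescence was regression-normalized.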

[2] = system: PPARg:RXRa IVT, anti-PPARg (NR concentration 270 nM, RXRa partner concentration 90 nM)
Method in brief: as §1

[3] = system: PPARg DBDmut:RXRa IVT, anti-PPARg (DBD mutation: PPARg1 K132A/R137A, NR concentration 270 nM, RXRa partner concentration 90 nM)
Method in brief: as §1

[4] = system: PPARg DBDmut IVT, anti-PPARg (DBD mutation: PPARg1 K132A/R137A, NR concentration 270 nM)
Method in brief: as §1

[5] = system: PPARg homodimer (NR concentration 180 nM)
Method in brief: as §1

[6] = system: PXR:RXRa (NR concentration 270 nM, RXRa partner concentration 90 nM)
Method in brief: as §1

[7] = system: PXR homodimer (NR concentration 270 nM)
Method in brief: as §1

[8] = system: RARa:RXR (NR concentration 270 nM, RXRa partner concentration 90 nM)
Method in brief: as §1

[9] = system: RARa homodimer (NR concentration 270 nM)
Method in brief: as §1

[10] = system: RARb:RXRa (NR concentration 270 nM, RXRa partner concentration 90 nM)
Method in brief: as §1

[11] = system: RARb homodimer (NR concentration 270 nM)
Method in brief: as §1

[12] = system: RARg:RXRa (NR concentration 270 nM, RXRa partner concentration 90 nM)
Method in brief: as §1

[13] = system: RARg homodimer (NR concentration 270 nM)
Method in brief: as §1

[14] = system: RXRa DBDmut IVT, anti-RXR (DBD mutation: RXRa K156A/R161A, NR concentration 90 nM)
Method in brief: as §1

[15] = system: THRa:RXRa (NR concentration 90 nM, RXRa partner concentration 90 nM)
Method in brief: as §1

[16] = system: THRa homodimer (NR concentration 90 nM)
Method in brief: as §1

[17] = system: VDR homodimer (NR concentration 270 nM)
Method in brief: as §1

[18] = system: RXRa homodimer (NR concentration 180 nM)
Method in brief: as §1

[19] = system: VDR:RXRa (NR concentration 270 nM, RXRa partner concentration 90 nM)
Method in brief: as §1

Row | Sequence | PBM binding z-score [1] | PBM binding z-score [2] | PBM binding z-score [3] | PBM binding z-score [4] | PBM binding z-score [5] | PBM binding z-score [6] | PBM binding z-score [7] | PBM binding z-score [8] | PBM binding z-score [9] | PBM binding z-score [10] | PBM binding z-score [11] | PBM binding z-score [12] | PBM binding z-score [13] | PBM binding z-score [14] | PBM binding z-score [15] | PBM binding z-score [16] | PBM binding z-score [17] | PBM binding z-score [18] | PBM binding z-score [19]
1 | GATAGTTGGTCAGTAAAAGGTCACACACCGGTCG | 1 | 3.26 | 0.61 | 0.944 | 4.23 | 4.92 | 1.52 | 5.65 | 3.2 | 4.42 | 5.36 | 5.32 | 4.96 | 0.579 | 3.59 | 1.91 | 2.12 | – | –
2 | CGTCCAAGGTCAATGCTAGGCCAGTGAAAGCATT | 2.99 | 3.13 | -0.61 | -0.971 | 2.78 | 3.64 | 0.593 | 4.31 | 0.644 | 4.96 | 3.99 | 6.23 | 6.11 | 3.55 | 3.96 | 2.15 | 2.49 | – | –
3 | GATACACGGTCAAGGCCAGAGTACGCGTATTGAT | 0.208 | 0.594 | -0.0876 | -0.79 | -0.507 | 0.00631 | -0.314 | -0.159 | -0.63 | 2.67 | 1.73 | 1.54 | 2.53 | -0.0133 | 0.429 | -0.515 | 0.324 | – | –
4 | TGAATGAGGTCAAAGATCAGGGAACGTGGCGTCG | 5.48 | 6.25 | 2.11 | 0.903 | 2.17 | 5.41 | 1.74 | 6.5 | 1.38 | 4.99 | 3.65 | 6.3 | 6.16 | 4.12 | 4.33 | 3.06 | 4.68 | – | –
5 | CGTCCAACGTCAGCAGGTCAGTGAAAGCGACGTG | 0.148 | 0.161 | -0.345 | -1.13 | -0.114 | 0.174 | -0.448 | 0.556 | -0.438 | 1.82 | 1.92 | 0.905 | 1.54 | -0.094 | 0.784 | -0.139 | -0.585 | – | –
6 | TCTAGCTGGTCAAAGGTCACACACTCGAAATGCG | 2.35 | 5.48 | 0.807 | 1.12 | 4.18 | 6.12 | 0.771 | 7.74 | 2.13 | 4.89 | 5.13 | 7.3 | 6.69 | 1.15 | 3.88 | 1.36 | 1.86 | – | –
7 | CCTACTGGGCCAAAAAGGTAATTGATGCCGATAA | 3.15 | 2.69 | 0.336 | -0.668 | -0.39 | -0.331 | -0.647 | 0.114 | 0.142 | 0.108 | -0.363 | 0.0737 | -0.0665 | -0.561 | 0.109 | -0.602 | -0.646 | – | –
8 | ATCGAAAGGTCGAGTTGAGTATAGAGAAAGGGAA | -0.0281 | 1.21 | 0.792 | 0.196 | 1.65 | 2.74 | 0.316 | 3.29 | 0.834 | 3.88 | 2.39 | 4.11 | 4.31 | 1.89 | 2.23 | -0.17 | 1 | – | –
9 | TTACCAAGGTGAAAGGTCGGTGATGCACGCCTTG | 2.41 | 4.51 | 1.85 | 0.075 | 1.26 | 2.17 | -0.356 | 3.77 | -0.0129 | 2.65 | 2.16 | 3.18 | 1.51 | -0.134 | 2.66 | 0.427 | -0.0558 | – | –
10 | ATCGAACGGTCGACGAGGTGAGTATACACCGTTT | -0.724 | 0.667 | 0.31 | 0.651 | -0.218 | -0.192 | -0.411 | -0.0707 | -0.605 | 0.92 | 0.461 | 0.635 | 1.21 | -0.546 | 1.26 | 0.292 | -0.356 | – | –
11 | CCTACTGGGCCATGAAAGGTCATTGATTCAGTGA | 4.45 | 4.58 | 0.322 | 0.328 | 3.71 | 5.2 | 1.71 | 5.37 | 1.41 | 3.62 | 4.4 | 4.23 | 3.85 | 0.456 | 3.58 | 0.811 | 2.39 | – | –
12 | CCTGGCAGGCCAGGGTCACTCAAGCATTTCGCTT | -0.558 | 0.531 | -1.01 | -1.58 | 0.712 | 3.01 | -0.393 | 3.1 | -0.89 | 2.91 | 2.66 | 3.49 | 2.46 | -0.63 | 2.96 | 0.655 | 1.3 | – | –
13 | AGTCAAAGTTGATCTAGGTAACGTAAGATATGCT | 0.813 | 2.74 | 0.517 | 1.07 | -0.371 | -0.212 | -0.146 | -0.0598 | -0.276 | 0.672 | -0.057 | – | 0.579 | -0.227 | 1.36 | -0.0633 | -0.278 | 0.191 | 0.0495
14 | GCTTACGGGTCAAAGGTTACAGCATGAATAGAAT | 5.26 | 6.43 | 2.32 | 2.26 | 5.3 | 6.45 | 0.418 | 8.5 | 1.16 | 4.7 | 3.57 | 7.1 | 5.1 | 2.74 | 3.93 | 0.157 | 1.75 | – | –
15 | GCTTACGGGTCAAAAGTTATAGCATGAATAGAAT | 3.77 | 3.87 | 1.08 | 1.18 | 1.4 | 2.94 | 0.168 | 3.7 | 0.546 | 3.16 | 2.05 | – | 3.15 | 1.93 | 2.08 | -0.478 | 0.684 | 4.84 | 2.93
